# Laboratory results as given in PubChem BioAssay AID1986 (Sanford-Burnham Center for Chemical Genomics, 2009).
# The whole screen tested about 290,000 compounds, of which about 890 (0.31%) were called active. Cut-off read from the data, not from the text of the source: active = inhibition mostly above about 52% (no sharp cut-off); inactive = mostly below about 76%. The list comes from a sample in which actives are over-represented; it also holds similar structures and randomly drawn compounds.
# Test: cell-free HIV fusion peptide-binding blockers – biochemical, uHTS, fluorescence dequenching, primary screen (AID 1986)
# Conditions: 30 min, stronger effect = higher value
# [1] = measured here: repeat confirmation average inhibition, at 18.6 µM
Compound,inhibition (at 20 µM),inhibition [1] [%]
O=C(O)c1cccc(Cn2c(Cl)c(/C=N/NC(=O)c3ccccc3Cl)sc2=O)c1,6.2% (inactive),
CCC(=O)Nc1cccc(NC(=O)c2cccc([N+](=O)[O-])c2C)c1,1.2% (inactive),
COc1ccc(S(=O)(=O)Nc2cccc(S(=O)(=O)N3CCCCCC3)c2)cc1,2.5% (inactive),
CCCCN(C)CCNC(=O)CN1C(=O)CSc2ccc(S(=O)(=O)N3CCOCC3)cc21,1% (inactive),
Oc1c(Cl)cc(Cl)cc1C=Nc1ccc(N2CCOCC2)cc1,1.6% (inactive),
Cn1c(CCNC(=O)C(C)(C)C)nc2ccccc21,1.8% (inactive),
O=C(CCCCCN1C(=O)c2ccccc2C1=O)Nc1ccc(C(=O)O)cc1,-1% (inactive),
O=C1S/C(=C\C=C\c2ccco2)C(=O)N1c1ccccc1,54.9% (inactive),-0.6
Cc1c(NC(=O)/C(=C/c2cccs2)c2cccs2)c(=O)n(-c2ccccc2)n1C,6.2% (inactive),
CN(C)Cc1c(O)ccc2c1O/C(=C\C=C\c1ccccc1)C2=O,77.7% (active),124
CCOc1ccc(C(=O)Nc2ncccc2Cl)cc1,1.2% (inactive),
COC(=O)CCc1nc2cc(Cl)ccc2n(Cc2ccccc2)c1=O,0% (inactive),
O=C(CSc1nc(O)cc(=O)[nH]1)N1c2ccccc2Sc2ccccc21,2.6% (inactive),
COc1ccc(NS(=O)(=O)c2cccc(C(=O)Nc3ccccc3C(=O)O)c2)cc1,19.7% (inactive),
COc1cc2nc(CN3CCN(C(c4ccccc4)c4ccccc4)CC3)[nH]c(=O)c2cc1OC,2.2% (inactive),
CC(=O)NCCn1c(SCC(=O)NCCC(C)C)nc2ccccc2c1=O,-1.8% (inactive),
O=C1C(=Cc2cccn2-c2ccc(O)cc2)C(=O)c2ccccc21,63.1% (active),70.3
O=C(NC1CCCC1)C(c1ccncc1)N(C(=O)c1csnn1)c1ccc(F)cc1 (stereo unspecified),0.5% (inactive),
COCCN(CCOC)Cc1c(O)ccc2c1O/C(=C\c1ccc(C)o1)C2=O,27.4% (inactive),
COc1ccc(C(=O)Nc2cccc(/C=C(\CCC(=O)O)c3nc4ccccc4s3)c2)cc1,59.2% (active),
O=C1/C(=C/C=C/c2ccccc2)Oc2c1ccc(O)c2CN1CCN(CCO)CC1,128% (inactive),
Cc1[nH]n(-c2ncc(-c3ccccc3)s2)c(=O)c1C(c1ccc(Cl)cc1)C(C#N)C#N (stereo unspecified),70.8% (active),
CN(c1ccc(C(=O)N2CCCCC2)cc1)S(=O)(=O)c1cccs1,0.7% (inactive),
CCCCOc1ccc(Cc2n[nH]c(=S)n2N)cc1,-3.5% (inactive),

Compound,inhibition (at 20 µM),inhibition [1] [%]
COc1cc(/C=C(\C#N)c2nc3ccccc3[nH]2)cc(OC)c1O,69.9% (active),
CCNc1nc(-c2cc(C)n(Cc3ccco3)c2C)cs1,59.6% (inactive),0.3
CCN1CCN(c2c(/C=C3\SC(=S)N(Cc4ccco4)C3=O)c(C)c(C#N)c(=O)n2C)CC1,89.4% (active),167
N#CC1=C(N)SC(N)=C(C#N)C1c1ccoc1,97.5% (active),
COc1ccnc(CN(C)C(=O)C2CCC(=O)N(Cc3cccc(C(F)(F)F)c3)C2)c1 (stereo unspecified),4.4% (inactive),
CCOc1cc(/C=C2\SC(=Nc3ccccc3)N(c3ccccc3)C2=O)ccc1OCC(=O)O,58.9% (active),
COc1ccc(C2NC(=O)c3ccccc3O2)cc1 (stereo unspecified),-1.3% (inactive),
O=C(OCc1ccccc1)c1cnc(Cl)c(Cl)c1,-1.7% (inactive),
CC(C)C[C@@H](COc1ccccc1)N1CCN(C)CCC1=O,1.1% (inactive),
COC(=O)C(Cc1ccccc1)NC(=O)CSc1nc(C)cc(=O)[nH]1 (stereo unspecified),-1.7% (inactive),
Oc1oc(-c2ccccc2Br)nc1C=Nc1ccc(Br)cn1,-0.2% (inactive),
Cc1ccc(/C=C(\C#N)C(=O)NC(C)C)o1,1.4% (inactive),
CCNc1cc(=O)n(C)c(=O)n1C,0.1% (inactive),
CC(C)(C)/C(O)=C(/C#N)c1nc2ccccc2[nH]1,-1.6% (inactive),
Cc1c(C#N)c(O)[nH]c(=O)c1N=Nc1ccc(S(N)(=O)=O)cc1,12% (inactive),
Cc1ccc(C2C3CN(C(C)C)CC=C3C(C#N)=C(N)C2(C#N)C#N)cc1 (stereo unspecified),87.6% (active),
NC(=O)C1CCN(C(=O)COc2ccc3c4c(c(=O)oc3c2)CCCC4)CC1,-2.1% (inactive),
N#C/C(=C/c1ccc(N2CCCCC2)o1)C(=O)Nc1ccc(Cl)cc1,44.8% (inactive),
O=C(NN=C1C2CC3CC(C2)CC1C3)c1cccc(S(=O)(=O)N2CCOCC2)c1,2.1% (inactive),
Cc1ccc(/C=C2\Oc3c(ccc(O)c3CN3CCN(C)CC3)C2=O)cc1,45.4% (inactive),
O=C(O)c1nn(-c2cccc(Cl)c2)c(=O)cc1O,24.3% (inactive),
C=C1c2cccc(O)c2C(O)=C2C(=O)[C@]3(O)C(O)=C(C(N)=O)C(=O)[C@@H](N(C)C)[C@@H]3[C@@H](O)[C@H]12,63.7% (active),
CCN=C1S/C(=C\c2ccc(-c3cccc(C(=O)O)c3)o2)C(=O)N1CC,42% (inactive),
CC(C)P(=O)(Cc1cccc(C#N)c1)C(C)C,3.5% (inactive),

Compound,inhibition (at 20 µM),inhibition [1] [%]
COc1ccc(-n2c(O)c(/C=N/NS(=O)(=O)c3ccc(C)cc3)c3ccccc3c2=O)cc1OC,152% (inactive),
CN1C(=O)/C(=C/c2cn(CC(=O)NCc3ccco3)c3ccccc23)NC1=S,0.4% (inactive),
C(=C\c1ccccc1)/CNn1cnnc1,-2.1% (inactive),
Cc1ccc(CCNC(=O)c2nnc(CS(=O)(=O)c3ccccc3)o2)cc1,-0.3% (inactive),
Cc1cc(C)c(S(=O)(=O)/N=C2\C=C(NS(=O)(=O)c3ccccc3)C(=O)c3ccccc32)c(C)c1,68.3% (inactive),42.3
COc1ccc2cc3[n+](cc2c1OC)CCc1cc2c(cc1-3)OCO2,-1.4% (inactive),
O=C(/C=C/c1cc([N+](=O)[O-])ccc1OC(F)F)Nc1cccc2ccccc12,1.3% (inactive),
CN(C)c1ccc(/C=C2\SC(=O)N(CC(O)Cn3c4ccccc4c4ccccc43)C2=O)cc1 (stereo unspecified),120% (active),
CN(C)c1ccc(/C=N/N(CCC#N)C2=NS(=O)(=O)c3ccccc32)cc1,69.3% (active),64.2
COc1ccccc1N=C1NC(=O)/C(=C/c2ccc(N(C)C)cc2)S1,52.4% (active),
Oc1sc(C=Nc2ccccc2)c2ccccc12,24.4% (inactive),
COc1c(Br)cc(/C=N/n2c(-c3ccccc3)n[nH]c2=S)c(O)c1Br,44.2% (inactive),
O=C(N/N=C/c1cc([N+](=O)[O-])ccc1O)C(O)(c1ccccc1)c1ccccc1,15.6% (inactive),
CCCCN1C(=O)/C(=C/C=C2\Oc3ccccc3N2CC)SC1=S,149% (inactive),
Cc1ccc(NC(=S)NCCN(C2CCCCC2)C2CCCC2)cc1C,0.4% (inactive),
CN(C)c1ccc(/C=C2\CCCCC2=O)cc1,3.4% (inactive),
CCOC(=O)c1ccc(NC(=S)NCC(O)c2ccccc2)cc1 (stereo unspecified),8.7% (inactive),
COc1ccccc1CN1C(=S)SC(C)(C)C1NO (stereo unspecified),-0.5% (inactive),
COc1cc(/C=N/NC(=S)NCCN2CCOCC2)cc(OC)c1OC,-0.8% (inactive),
Cc1cc(C)cc(NC(=O)c2cccn2-c2ncc(C(F)(F)F)cc2Cl)c1,2.6% (inactive),
CCOC(=O)CCSc1nc(C)cc(C(F)(F)F)c1C#N,82% (active),50.9
CC(C)CNC(=O)c1cccc(NC(=O)c2ccco2)c1,-0.6% (inactive),
COCCn1c(=NC(=O)CCS(=O)(=O)c2ccccc2)sc2c(OC)ccc(OC)c21,1.4% (inactive),
COCCCN(C(=S)NC(=O)C(C)(C)C)c1c(N)n(Cc2ccccc2)c(=O)[nH]c1=O,-2.2% (inactive),

Compound,inhibition (at 20 µM),inhibition [1] [%]
Cc1cc(-c2csc(NC(=O)c3ccc(C#N)cc3)n2)c(C)n1Cc1ccccc1,15.9% (inactive),
COc1ccccc1NC(=O)c1nn(-c2ccc(F)c(F)c2)ccc1=O,-0.5% (inactive),
CC12C=CC(=O)C=C1CCC1C3CCC(O)(C(=O)CO)C3(C)CC3OC312 (stereo unspecified),-0.7% (inactive),
CC(C)C(C(=O)O)N1C(=O)/C(=C/C=C/c2ccco2)SC1=S (stereo unspecified),76.1% (inactive),36.6
COC(=O)c1cc(OC)c(OC)cc1NC(=O)c1csc(C)c1,-1.1% (inactive),
CCC1=NN2C(=N)/C(=C\c3cccn3-c3ccc(Cl)cc3)C(=O)N=C2S1,30.5% (inactive),
O=C(O)CCN1C(=O)/C(=C/c2ccc(-c3nc4ccccc4s3)o2)SC1=S,24.8% (inactive),
COc1ccc(Cc2noc(-c3ccccc3)n2)cc1OC,61.8% (active),
N#Cc1c(-c2ccco2)cc(-c2ccccc2)[nH]c1=O,50.8% (inactive),12.4
O=C(O)c1cccc(S(=O)(=O)N2CCOCC2)c1,-1% (inactive),
Cc1nc2c(C(=O)NCCc3ccccc3Cl)c[nH]n2c(=O)c1Cl,56.9% (active),
CC1c2ccsc2CCN1S(=O)(=O)c1cccs1 (stereo unspecified),-1% (inactive),
O=C1N=C(N2CCN(c3ccccc3)CC2)S/C1=C/c1ccco1,-1.8% (inactive),
O=C(NCc1ccccc1)NC(=O)c1ccc(Cl)cc1,2.8% (inactive),
COCCn1c(SCc2cc(C(C)=O)ccc2OC)nc2cc(Cl)ccc2c1=O,-2.4% (inactive),
Cc1cc(C)nc(SCc2nc(N)nc(-c3ccccc3O)n2)n1,-1.6% (inactive),
Cc1cc[n+](-c2[nH]c(=O)sc2/C=N/NC([S-])=Nc2ccccc2)cc1C,36% (inactive),
COCc1cc(C)n(CC(=O)Nc2c(C)cccc2C)c(=O)c1C#N,0.1% (inactive),
Cc1c(C(=O)N(C)Cc2ccccc2)oc2c(Cl)cccc12,-0.6% (inactive),
CC1=CC(=O)c2ccccc2C1=O,-2.1% (inactive),
O=c1c(/C=N/Nc2ccccc2)c(Sc2nnnn2-c2ccccc2)nc2ccccn12,96.2% (active),
COc1ccc(CC(=O)Nc2cc(C)c3c(=O)oc4ccccc4c3n2)cc1,-0.2% (inactive),
CCn1cc(C(=O)N2CCCC2)c(=O)c2cc(S(=O)(=O)N3CC(C)CC(C)C3)ccc21 (stereo unspecified),1.1% (inactive),
COc1ccc(-c2csc(NC(=O)c3ccccc3F)n2)cc1,0.1% (inactive),
